We go through 17 compounds from PubChem BioAssay (NCATS).

One assay has as its system C33A. The assay is described as follows: Primary qHTS to identify gynecologic anti-cancer compounds using libraries of approved drugs and bioactive compounds (AID 1345084). Further: nearly all actives have a fitted effect of over 55% in size. To be noted: Gynecologic cancer cell panel viability, ATPlite luminescence, 48 h; series mostly up to 57.5 µM. The method in brief:
(§1)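 48 h compound exposure at 37 C, 5% CO2; five-point qHTS. ATPlite luminescence readout of cell ATP.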
Background: Quantitative high-throughput screening tests each substance at several concentrations.

The test system of the next assay is CASKI. Described as above. The settings on record: Gynecologic cancer cell panel viability, ATPlite luminescence, 48 h; series mostly up to 57.5 µM. An outline of the steps: as §1
Background: In ATP-based viability assays light output follows the ATP content of the culture.

The test system of the next assay is Es-2. The description is as above. The settings on record: Gynecologic cancer cell panel viability, ATPlite luminescence, 48 h; series mostly up to 57.5 µM. An outline of the steps:
as §1

The next assay deals with HeLa. Described as above. The settings on record: Gynecologic cancer cell panel viability, ATPlite luminescence, 48 h; series mostly up to 57.5 µM. An outline of the steps:
as §1

Another assay has as its system Hek293T. Described as above. To be noted: Gynecologic cancer cell panel viability, ATPlite luminescence, 48 h, control line for the selectivity index; series mostly up to 57.5 µM. The method in brief:
as §1

Another assay relates to JEG-3. The description is as above. The settings on record: Gynecologic cancer cell panel viability, ATPlite luminescence, 48 h; series mostly up to 57.5 µM. The method in brief:
as §1

The subject of another assay is OV90. Described as above. To be noted: Gynecologic cancer cell panel viability, ATPlite luminescence, 48 h; series mostly up to 57.5 µM. The method in brief: as §1
A further assay concerns PA-1. Described as above. To be noted: Gynecologic cancer cell panel viability, ATPlite luminescence, 48 h; series mostly up to 57.5 µM. An outline of the steps: as §1
A further assay relates to SKOV3. The description is as above. To be noted: Gynecologic cancer cell panel viability, ATPlite luminescence, 48 h; series mostly up to 57.5 µM. The method in brief:
as §1

In a further assay the test system is Tov-21-G. The description is as above. The settings on record: Gynecologic cancer cell panel viability, ATPlite luminescence, 48 h; series mostly up to 57.5 µM. An outline of the steps:
as §1

The next assay relates to Tov112D. The assay is described as above. The settings on record: Gynecologic cancer cell panel viability, ATPlite luminescence, 48 h; series mostly up to 57.5 µM. The method in brief:
as §1

The nature of assay [1]: qHTS assay to identify inhibitors of the type 1 interferon - major histocompatibility complex class I in skeletal muscle: Counter screen cell viability and HiBit confirmation (AID 1347412). On all read-outs here: nearly all actives have a fitted effect of over 60% in size. The settings on record: iHSKM muscle cells + IFN-b, HiBiT or CellTiter-Glo, 24 h; for activity change, negative = inhibition: Viability, at 45.9 µM (top of the series). An outline of the steps: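 Duplicate plates, pinned identically: one read for HiBiT-tagged endogenous HLA-B luminescence, the other for ATP-content viability via CellTiter Glo. Cells were genome-engineered human myoblasts given 4 ng/ml IFN-b; compounds 12-pt, 1:3 from 46 uM final; 24 hr exposure.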

Results filed as inconclusive are left out. Values without a mark were called inactive. Active and inactive are the calls of the source. The call rests on the fitted dose curve; in most records, active means well fitted curve in the direction sought with a large enough effect; inconclusive means small, poorly fitted or top-dose-only effect, or another doubt; inactive means no such curve, though single readings can be large; an effect the other way counts as inactive or inconclusive.
On the % scale 0 is the no-effect control and ±100 the full control effect; potency means the concentration at half of the fitted maximal effect.

As for `C=C(C(=O)OC[C@H]1O[C@@H](OC(=O)/C=C/c2ccccc2)[C@H](O)[C@@H](O)[C@@H]1O)C(O)CO` (some centres not stated), the Potency entry in the assay on C33A, in the assay with CASKI, in the assay with Es-2, with HeLa, in the assay with Hek293T and in the assay on JEG-3 was “inactive” throughout. Also, the Potency entry in the assay with OV90, with PA-1, in the assay with SKOV3, in the assay with Tov-21-G and in the assay on Tov112D was “inactive” each time.

With `O=C(O)c1ccc(N2C(=O)/C(=C/c3ccc(-c4ccc([N+](=O)[O-])cc4)o3)C=C2c2ccccc2)cc1`, the Potency entry with C33A, in the assay with CASKI, in the assay with Es-2, with HeLa, with Hek293T and in the assay on JEG-3 was “inactive” each time. In addition, the Potency result in the assay on OV90, in the assay with PA-1, in the assay on Tov-21-G and in the assay with Tov112D was “inactive” each time.

Turning to `NCC(CNc1nc(Nc2cccc(NC(=O)N3CCCC3)c2)ncc1I)C(=O)c1cccs1` (configuration not stated), the Potency result with C33A, with CASKI, in the assay with Es-2, with HeLa, with Hek293T and in the assay on JEG-3 was “inactive” each time. For the same compound, the Potency result in the assay with OV90, with PA-1, in the assay with SKOV3, in the assay on Tov-21-G and in the assay with Tov112D was “inactive” each time.

On to `CC(=O)O[C@H]1CC[C@]2(C)[C@H]3CC[C@]4(C)Oc5oc(C)cc(=O)c5C[C@H]4[C@]3(C)CC[C@H]2C1(C)C`, for which the Potency result in the assay with C33A, in the assay on CASKI, in the assay with Es-2, with HeLa, in the assay on Hek293T and in the assay on JEG-3 was “inactive” throughout. The Potency result with OV90, with PA-1, in the assay with SKOV3, in the assay with Tov-21-G and in the assay with Tov112D was “inactive” each time.

Consider `C=CC(=O)N1CCN(C(=O)CNc2cc(-c3ccccc3Cl)c(Cl)cc2OC)CC1`, for which the Potency entry in the assay on C33A, in the assay on CASKI, in the assay with Es-2, with HeLa, in the assay with Hek293T and in the assay on JEG-3 was “inactive” each time. For the same compound, the Potency entry in the assay with OV90, in the assay on PA-1, in the assay on SKOV3, in the assay on Tov-21-G and with Tov112D was “inactive” throughout.

Take `CC(C)S(=O)(=O)c1ccc2nccc(Nc3ccc4scnc4c3)c2c1`: the Potency result in the assay on C33A, with CASKI, in the assay with Es-2, in the assay with HeLa, in the assay on Hek293T and with JEG-3 was “inactive” throughout. The Potency entry in the assay with OV90, with PA-1 and in the assay with Tov112D was “inactive” throughout. In addition, the Potency in the assay with SKOV3 is 12.6 µM (active).

Turning to `Cc1[nH]c2ccccc2c1CCNC(=O)c1cccs1`, the Potency result in the assay with C33A, with CASKI, in the assay on Es-2, with HeLa, with Hek293T and in the assay on JEG-3 was “inactive” in each case. For the same compound, the Potency result in the assay on OV90, in the assay on PA-1, with SKOV3, in the assay with Tov-21-G and in the assay on Tov112D was “inactive” throughout.

For `CC1(C)CN(C(=O)c2ccc(-c3cccc4nc(NC(=O)C5CC5)nn34)cc2)C1`, the Potency entry in the assay on C33A, in the assay on CASKI, in the assay on Es-2, with HeLa, in the assay with Hek293T and in the assay on JEG-3 was “inactive” throughout. Further, the Potency entry in the assay with OV90, in the assay with PA-1, in the assay with SKOV3, in the assay on Tov-21-G and in the assay with Tov112D was “inactive” each time. Moreover, the Potency in assay [1] (HiBiT) is 7.87 µM (active). In assay [1], the activity change, negative = inhibition is 3.01%.

On to `CN(C)C(=O)Nc1cc(-c2ccccc2)ccc1N(C)C`, for which the Potency result with C33A, in the assay with CASKI, in the assay with Es-2, in the assay on HeLa, in the assay on Hek293T and in the assay with JEG-3 was “inactive” throughout. For the same compound, the Potency entry in the assay on OV90, in the assay with PA-1, in the assay with SKOV3, in the assay on Tov-21-G and in the assay on Tov112D was “inactive” in each case.

On to `CC(=O)O[C@@H]1C2=C(O)C(=O)[C@](C)(OC(C)=O)C(=O)C2=CO[C@@]12O[C@@H](C)CC[C@H]2OC(C)=O`, for which the Potency result with C33A, in the assay with CASKI, in the assay on Es-2, with HeLa, in the assay on Hek293T and in the assay with JEG-3 was “inactive” each time. Further, the Potency entry in the assay with OV90, in the assay on PA-1, with SKOV3, in the assay with Tov-21-G and in the assay with Tov112D was “inactive” each time.

As to `O=C1NC(=O)C(c2cnc3ccccn23)=C1c1cn2c3c(cc(F)cc13)CN(C(=O)N1CCCCC1)CC2`, the Potency result with C33A, with CASKI, in the assay with Es-2, in the assay on HeLa, in the assay with Hek293T and in the assay with JEG-3 was “inactive” each time. The Potency result in the assay on OV90, in the assay on SKOV3, in the assay with Tov-21-G and with Tov112D was “inactive” throughout. Besides, in the assay with PA-1, the Potency is 17.8 µM (active). For the same compound, the activity change, negative = inhibition in [1] was -0.987%.

In the case of `CN(C)CCn1cc(-c2ccc(F)cc2)c(-n2cccc2)n1`, the Potency result in the assay with C33A, in the assay with CASKI, with Es-2, in the assay on HeLa, in the assay with Hek293T and with JEG-3 was “inactive” each time. Besides, the Potency entry in the assay with OV90, in the assay on PA-1, in the assay on Tov-21-G and in the assay on Tov112D was “inactive” in each case.

`CN(C)c1ccc(NC(=O)NS(=O)(=O)c2ccc(Cl)cc2)cc1`: the Potency result in the assay with C33A, in the assay on CASKI, with Es-2, with HeLa, with Hek293T and with JEG-3 was “inactive” each time. Moreover, the Potency entry with OV90, in the assay with PA-1, with SKOV3, with Tov-21-G and in the assay with Tov112D was “inactive” throughout.

Consider `CC(=O)CC(=O)Nc1ccc(Cl)c(C(F)(F)F)c1`, for which the Potency result with C33A, with CASKI, with Es-2, in the assay on HeLa, in the assay on Hek293T and with JEG-3 was “inactive” throughout. Besides, the Potency result in the assay with OV90, in the assay on PA-1, in the assay on Tov-21-G and in the assay with Tov112D was “inactive” each time.

Regarding `COc1cc(O)cc(/C=C/c2cccc(O)c2)c1`, the Potency result in the assay with C33A, in the assay with CASKI, in the assay on Es-2, in the assay on HeLa, with Hek293T and with JEG-3 was “inactive” throughout. Besides, the Potency result with OV90, in the assay on PA-1, with Tov-21-G and with Tov112D was “inactive” in each case.

Take `CN(CC1COCCO1)S(=O)(=O)Nc1ccc2ccc3ncc(-c4cnn(C)c4)cc3c(=O)c2c1` (configuration not stated): the Potency result with C33A, with CASKI, with Es-2, in the assay on Hek293T, in the assay on JEG-3 and in the assay on OV90 was “inactive” each time. Also, the Potency in the assay with HeLa is 14.1 µM (active); in the assay with SKOV3, 15.8 µM (active).

As to `C=C(C)C(=O)O[C@H]1[C@H]2C(=C)C(=O)O[C@@H]2/C=C(\CO)CC/C=C(/C=O)[C@@H]1O`, the Potency entry in the assay with C33A, in the assay with CASKI, in the assay with Es-2, in the assay on HeLa, with Hek293T and in the assay with JEG-3 was “inactive” each time. The Potency entry in the assay with OV90, in the assay on PA-1, in the assay with SKOV3, with Tov-21-G and in the assay with Tov112D was “inactive” in each case.
